Consider seven compounds from PubChem BioAssay (EPA / NIEHS).

Experiment [1] can be described thus: ATG_CRE_CIS: Attagene CIS-FACTORIAL HepG2 Assay for human cAMP Responsive Element (CRE) binding protein 3 (AID 2282926). Particulars: HepG2 CRE cis-reporter, Attagene multiplexed mRNA; actives raise or lower the signal. Summed up:
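Assay format: transient reporter transfection of HepG2, 24 h treatment, total RNA isolation with DNase I step. Reporter abundance read by fluorescence after PCR and capillary separation; DMSO-normalised gain or loss fitting.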

Experiment [2] addresses CCAAT/enhancer-binding protein beta (Homo sapiens) (UniProt P17676). Put plainly: ATG_C_EBP_CIS: Attagene CIS-FACTORIAL HepG2 Assay for human CCAAT/Enhancer Binding Protein (C/EBP) beta (AID 2282927). The conditions noted are these: HepG2 Attagene cis-factorial transcription factor reporter; actives raise or lower the signal. The method, boiled down:
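Following a 24 h incubation with test chemical, transfected HepG2 cells yielded RNA whose reporter transcripts were quantified by RT-PCR and fluorescent capillary electrophoresis, with DMSO serving as baseline for bidirectional fitting.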

Experiment [3] can be described thus: ATG_CMV_CIS: Attagene CIS-FACTORIAL HepG2 Assay for human CMV (Internal Marker) (AID 2282928).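 Further: endpoint acts as a background internal control marker rather than a target.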 The conditions noted are these: HepG2 CMV promoter reporter, transcription factor profiling; actives raise or lower the signal. Summed up: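 Fluorescence intensity of RT-PCR-derived reporter fragments, resolved by capillary electrophoresis, gives the signal. HepG2 liver cells bearing transfected cis-element reporters were treated 24 h; activity in either direction was fit relative to DMSO-treated controls.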

The nature of experiment [4]: ATG_DR4_LXR_CIS: Attagene CIS-FACTORIAL HepG2 Assay for human Liver X Receptor (LXR), DR4 submotif (AID 2282929). The conditions noted are these: HepG2 Attagene DR4 cis-reporter, mRNA transcription; actives raise or lower the signal. The method, boiled down: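 Cells were transfected with multiple reporter transcription units, exposed to chemicals for 24 hours, then lysed for RNA. Reporter mRNA induction was measured by RT-PCR with capillary electrophoresis detection and fitted in both directions relative to DMSO.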

Experiment [5] has as its target Aryl hydrocarbon receptor (Homo sapiens) (UniProt P35869). Put plainly: ATG_Ahr_CIS: Attagene CIS-FACTORIAL HepG2 Assay for human Aryl Hydrocarbon Receptor (Ahr) (AID 2282930). Particulars: HepG2 AhR cis-factorial reporter transcription; actives raise or lower the signal. Summed up: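 Values derive from bidirectional fitting against DMSO negative control. Underlying signal: cis-element reporter mRNA in transiently transfected HepG2, harvested 24 h post-dose and measured by RT-PCR plus capillary electrophoresis.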

A short description of experiment [6]: ATG_AP_1_CIS: Attagene CIS-FACTORIAL HepG2 Assay for human Activator Protein 1 (AP-1) (AID 2282931). The conditions noted are these: HepG2 Attagene cis-factorial AP-1 reporter mRNA; actives raise or lower the signal. Summed up:
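Endogenous transcription-factor activity in human HepG2 liver cells is read through a cis-promoter reporter transcript, sampled 24 h after dosing. Detection uses RT-PCR with capillary electrophoresis; values come from bidirectional fitting relative to DMSO.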

Experiment [7] can be described thus: ATG_AP_2_CIS: Attagene CIS-FACTORIAL HepG2 Assay for human Activator Protein 2 (AP-2) (AID 2282932). The conditions noted are these: HepG2 AP-2 cis-reporter, Attagene transcription factor profiling; actives raise or lower the signal. The method, boiled down: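 Cells (HepG2) transfected with promoter-driven reporter constructs, treated 24 h. Total RNA reverse-transcribed, reporter cDNA PCR-amplified, FAM-labelled by primer extension, digested, resolved by capillary electrophoresis. Activity fitted both directions versus DMSO.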

Experiment [8] is described as follows: ATG_BRE_CIS: Attagene CIS-FACTORIAL HepG2 Assay for human Bone Morphogenetic Protein (BMP) Response Element (BRE) (AID 2282933). Particulars: HepG2 BMP response element reporter, Attagene transcription factor profiling; actives raise or lower the signal. The method, boiled down: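 A HepG2 multiplex reporter system measured inducible reporter mRNA 24 h post-dosing. Detection: RT-PCR, 6-FAM primer extension, HpaI digestion, capillary electrophoresis. Activity fitted bidirectionally relative to DMSO.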

In experiment [9] the target is Retinoic acid receptor alpha (Homo sapiens) (UniProt P10276). Description: ATG_DR5_RAR_CIS: Attagene CIS-FACTORIAL HepG2 Assay for human Retinoic Acid Receptor Alpha (RARE), DR5 submotif (AID 2282934). Particulars: HepG2 Attagene cis-factorial RARE DR5 reporter, mRNA; actives raise or lower the signal. Summed up:
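Endpoint fitted in both directions relative to DMSO as negative control. It reflects DR5 cis-element reporter mRNA induction in transiently transfected HepG2 cells, measured 24 h after dosing through RT-PCR and fluorescent capillary electrophoresis.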

Experiment [10] deals with Transcription factor E2F1 (Homo sapiens) (UniProt Q01094). Description: ATG_E2F_CIS: Attagene CIS-FACTORIAL HepG2 Assay for human E2F Transcription Factor 1 (AID 2282935). The conditions noted are these: HepG2 Attagene cis-reporter, E2F reporter RNA transcripts; actives raise or lower the signal. Summed up: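 First, HepG2 cells were transfected with reporter transcription units. Next, they were dosed for 24 h. Then RNA was isolated, converted to cDNA, PCR-amplified, FAM-labeled, HpaI-digested and analyzed by capillary electrophoresis.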
Sequence of Transcription factor E2F1 (Homo sapiens) (Q01094 whole entry, looked up): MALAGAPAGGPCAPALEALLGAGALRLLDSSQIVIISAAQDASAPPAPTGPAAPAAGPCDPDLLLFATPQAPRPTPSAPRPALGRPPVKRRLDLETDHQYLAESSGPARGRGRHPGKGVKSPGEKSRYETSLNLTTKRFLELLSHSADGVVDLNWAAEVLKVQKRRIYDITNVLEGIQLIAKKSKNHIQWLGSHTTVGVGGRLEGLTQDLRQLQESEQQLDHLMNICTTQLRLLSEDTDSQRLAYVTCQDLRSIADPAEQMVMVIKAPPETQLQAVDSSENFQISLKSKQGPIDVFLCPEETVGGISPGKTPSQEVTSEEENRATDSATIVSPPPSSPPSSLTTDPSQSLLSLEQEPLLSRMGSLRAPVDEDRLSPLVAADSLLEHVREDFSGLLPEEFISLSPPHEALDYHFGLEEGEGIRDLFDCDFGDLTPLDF

A short description of experiment [11]: ATG_E_Box_CIS: Attagene CIS-FACTORIAL HepG2 Assay for human Enhancer Box (E-box) (AID 2282936). The conditions noted are these: HepG2 E-box cis-reporter transcription, actives raise or lower the signal. The method, boiled down:
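Endogenous transcription factor activity was sensed in human HepG2 liver cells through transfected cis-promoter reporter units. After 24 h of dosing, total RNA was reverse-transcribed and reporter cDNA resolved by capillary electrophoresis.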

Experiment [12] in a line: ATG_M_61_CIS: Attagene CIS-FACTORIAL HepG2 Assay for M61 Transcription Factor (Internal Marker) (AID 2282937). The conditions noted are these: HepG2 Attagene CIS-FACTORIAL M61 internal marker reporter; actives raise or lower the signal. The method, boiled down: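 Cells were transfected with reporter units under cis-regulatory promoters, treated with chemicals for 24 h, then lysed for RNA. Reporter transcripts were quantified by RT-PCR and capillary electrophoresis, and activity was fitted bidirectionally against DMSO.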

Experiment [13] can be described thus: ATG_EGR_CIS: Attagene CIS-FACTORIAL HepG2 Assay for human Early Growth Response 1 (EGR1) (AID 2282938). Particulars: HepG2 Attagene CIS-FACTORIAL EGR reporter mRNA; actives raise or lower the signal. The method, boiled down:
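Endogenous TF activity in HepG2 liver cells was gauged through cis-promoter reporter constructs transiently transfected. After 24 h dosing, reporter mRNA was quantified by RT-PCR and capillary electrophoresis, and curves fitted in both directions versus DMSO.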

The nature of experiment [14]: ATG_M_19_CIS: Attagene CIS-FACTORIAL HepG2 Assay for M19 Transcription Factor (Internal Marker) (AID 2282939). Particulars: HepG2 Attagene CIS-FACTORIAL M19 internal marker reporter; actives raise or lower the signal. The method, boiled down:
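Chemical-treated HepG2 (24 h) with MRTU constructs; reporter transcripts detected by fluorescent RT-PCR fragment analysis on capillary electrophoresis. Internal background marker, DMSO as baseline.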

Experiment [15] in a line: ATG_Ets_CIS: Attagene CIS-FACTORIAL HepG2 Assay for human Erythroblast Transformation Specific (ETS) (AID 2282941). Particulars: HepG2 ETS cis-reporter transcription, actives raise or lower the signal. The method, boiled down: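 Multiplexed reporter transcript profiling: HepG2, 24 h treatment, total RNA to cDNA, PCR, 6-FAM labelling, HpaI cut, capillary electrophoresis. Gain- or loss-of-signal fitted against DMSO.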

In experiment [16] the target is Hepatocyte nuclear factor 3-beta (Homo sapiens) (UniProt Q9Y261). Put plainly: ATG_FoxA2_CIS: Attagene CIS-FACTORIAL HepG2 Assay for human Forkhead box A2 (FOXA2) (AID 2282942). The conditions noted are these: HepG2 cis-reporter transcription factor activity, 24 h; actives raise or lower the signal. The method, boiled down: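 Endogenous transcription factor activity was read in HepG2 cells carrying transiently transfected cis-promoter reporter units. After 24 h dosing, reporter mRNA was quantified by RT-PCR and capillary electrophoresis, and values fitted bidirectionally versus DMSO.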
Sequence of Hepatocyte nuclear factor 3-beta (Homo sapiens) (Q9Y261 whole entry, looked up): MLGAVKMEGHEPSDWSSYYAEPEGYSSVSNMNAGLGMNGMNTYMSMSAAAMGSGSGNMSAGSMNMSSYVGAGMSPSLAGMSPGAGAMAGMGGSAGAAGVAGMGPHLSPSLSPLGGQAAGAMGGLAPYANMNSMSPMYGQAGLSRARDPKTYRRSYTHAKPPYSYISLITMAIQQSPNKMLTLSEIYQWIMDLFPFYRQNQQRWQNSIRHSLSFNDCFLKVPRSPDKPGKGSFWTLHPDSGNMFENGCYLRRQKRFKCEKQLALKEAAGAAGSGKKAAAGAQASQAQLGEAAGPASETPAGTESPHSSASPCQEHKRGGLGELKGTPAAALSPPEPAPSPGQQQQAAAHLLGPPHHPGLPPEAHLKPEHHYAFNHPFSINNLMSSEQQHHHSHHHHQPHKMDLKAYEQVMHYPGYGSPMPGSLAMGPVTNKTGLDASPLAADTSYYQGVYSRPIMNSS

The nature of experiment [17]: ATG_FoxO_CIS: Attagene CIS-FACTORIAL HepG2 Assay for human Forkhead box O (FoxO) (AID 2282943). The conditions noted are these: HepG2 Attagene cis-reporter, FoxO element, mRNA; actives raise or lower the signal. Summed up: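 Values reflect reporter mRNA induction or loss in HepG2 cells 24 h post-dosing, fitted bidirectionally with DMSO as negative control and baseline. Detection used RT-PCR and fluorescence capillary electrophoresis.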

Experiment [18] in a line: ATG_GATA_CIS: Attagene CIS-FACTORIAL HepG2 Assay for human GATA Binding Protein (AID 2282944). The conditions noted are these: HepG2 GATA cis-element reporter, Attagene multiplex mRNA; actives raise or lower the signal. The method, boiled down:
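Transfected cis-reporter HepG2 cells were treated with chemicals for 24 hours. Total RNA was then converted to cDNA, amplified with reporter-specific primers and analysed by fluorescent capillary electrophoresis, using DMSO-treated wells as baseline.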

Experiment [19] in a line: ATG_GLI_CIS: Attagene CIS-FACTORIAL HepG2 Assay for human Zinc Finger Protein GLI1 (AID 2282945). The conditions noted are these: HepG2, Attagene cis-factorial reporter mRNA, GLI element; actives raise or lower the signal. Summed up:
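HepG2 cells transiently transfected with cis-promoter multiplexed reporter units report endogenous transcription factor activity. After 24 h chemical exposure, reporter mRNA was quantified by RT-PCR, 6-FAM labelling, HpaI digestion and capillary electrophoresis, with bidirectional fitting against DMSO.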

Active and inactive are the calls of the source. How the source made its calls: active means hit-call score of the fitted dose curve at least 0.9, where 1 is the maximum; inactive means score below 0.9.

Sequence of Aryl hydrocarbon receptor (Homo sapiens) (P35869 whole entry, looked up): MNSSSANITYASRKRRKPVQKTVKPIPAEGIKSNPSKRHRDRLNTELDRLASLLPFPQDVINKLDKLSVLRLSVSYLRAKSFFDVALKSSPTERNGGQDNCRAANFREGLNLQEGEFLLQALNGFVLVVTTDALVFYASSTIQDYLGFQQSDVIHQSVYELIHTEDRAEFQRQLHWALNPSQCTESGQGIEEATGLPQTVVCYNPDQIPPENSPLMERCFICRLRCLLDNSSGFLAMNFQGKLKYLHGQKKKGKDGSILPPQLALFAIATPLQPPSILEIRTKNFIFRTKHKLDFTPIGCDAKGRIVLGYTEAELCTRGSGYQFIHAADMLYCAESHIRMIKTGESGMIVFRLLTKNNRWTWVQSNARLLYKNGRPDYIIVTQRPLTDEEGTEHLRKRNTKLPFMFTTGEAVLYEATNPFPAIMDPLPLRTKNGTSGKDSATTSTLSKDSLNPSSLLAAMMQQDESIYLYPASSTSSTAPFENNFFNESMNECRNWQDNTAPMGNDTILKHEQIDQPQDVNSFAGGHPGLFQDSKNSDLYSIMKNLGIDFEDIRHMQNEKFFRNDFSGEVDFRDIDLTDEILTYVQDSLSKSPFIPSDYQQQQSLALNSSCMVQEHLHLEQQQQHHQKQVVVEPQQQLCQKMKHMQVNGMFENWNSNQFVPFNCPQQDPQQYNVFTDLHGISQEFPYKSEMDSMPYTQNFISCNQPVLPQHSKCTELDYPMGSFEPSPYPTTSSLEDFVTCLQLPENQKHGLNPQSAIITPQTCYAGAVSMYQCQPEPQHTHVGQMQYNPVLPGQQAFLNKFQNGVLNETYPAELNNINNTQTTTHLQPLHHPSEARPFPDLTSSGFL
Sequence of CCAAT/enhancer-binding protein beta (Homo sapiens) (P17676 whole entry, looked up): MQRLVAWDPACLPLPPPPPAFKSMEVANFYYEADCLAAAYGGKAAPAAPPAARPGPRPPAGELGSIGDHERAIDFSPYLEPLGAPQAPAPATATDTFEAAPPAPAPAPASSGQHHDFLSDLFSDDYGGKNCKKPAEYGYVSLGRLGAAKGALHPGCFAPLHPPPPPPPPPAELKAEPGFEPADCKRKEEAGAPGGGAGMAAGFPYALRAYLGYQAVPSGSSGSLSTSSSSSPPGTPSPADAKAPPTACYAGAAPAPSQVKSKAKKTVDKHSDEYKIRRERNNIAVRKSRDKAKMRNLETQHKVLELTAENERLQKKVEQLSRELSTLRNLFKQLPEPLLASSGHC
Sequence of Retinoic acid receptor alpha (Homo sapiens) (P10276 whole entry, looked up): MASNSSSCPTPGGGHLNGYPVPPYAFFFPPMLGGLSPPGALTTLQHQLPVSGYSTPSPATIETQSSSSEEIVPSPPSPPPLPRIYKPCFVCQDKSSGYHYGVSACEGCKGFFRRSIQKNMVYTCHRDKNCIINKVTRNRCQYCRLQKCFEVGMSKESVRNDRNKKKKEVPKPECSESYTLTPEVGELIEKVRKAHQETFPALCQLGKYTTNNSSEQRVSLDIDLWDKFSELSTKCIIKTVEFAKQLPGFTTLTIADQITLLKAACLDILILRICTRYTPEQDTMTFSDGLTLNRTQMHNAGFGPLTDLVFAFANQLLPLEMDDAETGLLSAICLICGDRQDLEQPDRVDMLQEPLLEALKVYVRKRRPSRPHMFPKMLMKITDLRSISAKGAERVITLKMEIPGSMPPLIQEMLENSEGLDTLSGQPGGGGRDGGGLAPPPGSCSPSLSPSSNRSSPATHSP

As for `C=COCCOCCOC=C`, the call in experiment [1], in [2], in [3], in experiment [4], in [5] and in experiment [6] was inactive. The outcome in experiment [7], in experiment [8], in experiment [9], in [10], in [11] and in [12] was inactive. Besides, the compound was classed as inactive in experiment [13], in experiment [14], in [15], in [16], in experiment [17] and in [18]. For the same compound, the compound was classed as inactive in experiment [19].

Regarding `O=C(O)CCCCCCCCC(=O)O`, the compound was classed as inactive in experiment [1], in experiment [2], in experiment [3], in [4], in [5] and in experiment [6]. Moreover, the compound was called inactive in experiment [7], in [8], in [9], in [10], in [11] and in experiment [12]. The outcome in experiment [13], in [14], in experiment [15], in experiment [16], in experiment [17] and in [18] was inactive. The outcome in [19] was inactive.

As to `O=C(c1ccccc1)C(O)c1ccccc1` (stereo unspecified), the result in experiment [1], in experiment [2], in experiment [3], in experiment [4], in [5] and in [6] was inactive. The compound was classed as inactive in experiment [7], in experiment [8], in experiment [9], in [10], in experiment [11] and in experiment [12]. Moreover, the compound was called inactive in [13], in experiment [14], in experiment [15], in [16], in experiment [17] and in experiment [18]. In experiment [19], the compound was classed as inactive.

For `C=C(C)C1CC=C(C)C(=O)C1` (stereo unspecified), the compound was called inactive in experiment [1], in experiment [2], in experiment [3], in experiment [4], in [5] and in experiment [6]. The outcome in [7], in [8], in experiment [11], in [12], in experiment [13] and in [14] was inactive. Further, the compound was called inactive in experiment [15], in experiment [16], in experiment [17], in [18] and in experiment [19].

Turning to `CCCCCCC(C)(C)S`, the outcome in [1], in [2], in experiment [3], in experiment [4], in [5] and in experiment [6] was inactive. For the same compound, the call in experiment [7], in [9], in experiment [10], in [11], in experiment [12] and in experiment [13] was inactive. For the same compound, the result in experiment [14], in experiment [15], in experiment [16], in experiment [18] and in experiment [19] was inactive.

With `CCCCCCC(C)Nc1ccc(Nc2ccccc2)cc1` (stereo unspecified), the compound was called inactive in experiment [1], in experiment [2], in experiment [5], in experiment [7], in experiment [9] and in experiment [10]. Moreover, the result in experiment [11], in experiment [12], in experiment [13], in [14], in experiment [15] and in [16] was inactive. For the same compound, the compound was called inactive in [17], in experiment [18] and in experiment [19]. In addition, the results for the AC50 in experiment [3], in experiment [4] and in [6] were 21.8 µM (active), 44.4 µM (active) and 28.9 µM (active), respectively.

As for `CC1(C)C2=CCCC(C)(C)[C@]23CC[C@H]1C3`, the outcome in experiment [1], in experiment [2], in experiment [5], in experiment [7], in experiment [9] and in [10] was inactive. The outcome in experiment [11], in experiment [12], in experiment [13], in [15], in experiment [16] and in experiment [17] was inactive. For the same compound, the result in [18] and in experiment [19] was inactive. Moreover, the half-maximal activity concentration (AC50) in experiment [3] is 112 µM (active); in experiment [4] it was 100 µM (active); in [6], 100 µM (active).

By AC50 is commonly meant the concentration at which the activity in the assay is half-maximal.
